Consider 14 molecules from PubChem BioAssay (NCI).

Values joined by “and” are separate entries in the source; they are usually repeats but may differ in a detail not shown here. Equal entries are not always repeated. This is part of a sample that, as a whole, favours compounds with a hit. Of some 79,000 tested, about 15% had one in any assay. Values without a mark were called inactive. Active and inactive are the calls of the source. No stated cut-off is given here; in the data, active means growth inhibition above about 70%; inactive means the rest.

Assay [1] can be described thus: NCI Yeast Anticancer Drug Screen. Data for the mec2-1 strain (AID 157). Particulars: S. cerevisiae mec2-1 strain, stronger effect = higher value. The essentials:
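Using mec2-1 yeast: add compound, measure growth, express inhibition versus vehicle-treated cultures.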

Assay [2] can be described thus: NCI Yeast Anticancer Drug Screen. Data for the sgs1 mgt1 strain (AID 161).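 Further: 0% = growth of cultures given vehicle only.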 As to conditions: S. cerevisiae sgs1 mgt1 strain, stronger effect = higher value. In short, it runs like this:
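Growth of a repair-deficient yeast mutant was monitored after compound treatment and expressed as inhibition relative to vehicle-treated cultures.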

A short description of assay [3]: NCI Yeast Anticancer Drug Screen. Data for the cln2 rad14 strain (AID 165).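 Further: 0% = growth equal to vehicle treated cultures.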 As to conditions: S. cerevisiae cln2 rad14 strain, stronger effect = higher value. The essentials: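 Yeast strain cln2 rad14, bearing defects in cell cycle control and DNA repair, serves as the test system; values reflect growth inhibition compared with vehicle.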
A short description of assay [4]: NCI Yeast Anticancer Drug Screen. Data for the bub3 strain (AID 167). As to conditions: S. cerevisiae bub3 mutant strain, stronger effect = higher value. In short, it runs like this:
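Readout: yeast growth inhibition, expressed relative to vehicle-only wells. The test organism is a mutant strain from a panel with lesions in DNA repair or checkpoint genes.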

Assay [5] can be described thus: NCI Yeast Anticancer Drug Screen. Data for the mlh1 rad18 strain (AID 175). As to conditions: S. cerevisiae mlh1 rad18 strain growth inhibition, stronger effect = higher value. The essentials:
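Steps: expose repair-defective yeast to compound; measure growth; express inhibition against vehicle-treated controls.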

Assay [6] is described as follows: NCI Yeast Anticancer Drug Screen. Data for the rad50 strain (AID 155).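 Further: 0% = growth of vehicle-only cultures of the same strain.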 Particulars: S. cerevisiae rad50 strain growth inhibition, stronger effect = higher value. The essentials: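 Readout: growth inhibition relative to vehicle-treated cultures. Compound exposure was carried out in a genetically defined yeast strain deficient in DNA damage repair.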
The mark [7] stands for this setting: at 5.0 µM (retest, dose inferred, filed as 0.5).
Where [8] appears, read: at 50.0 µM (retest, dose inferred, filed as 5.0).

Take `Nc1nc(-c2ccccc2)nc(Cl)c1I`: the growth inhibition is -3% in assay [1] (setting [7]); 24% in assay [1] (setting [8]); 28.9% in assay [1] (at 50.0 µM); 3% in assay [2] (setting [7]); 43% in assay [2] (setting [8]); 78% (active) in assay [2] (at 50.0 µM). The growth inhibition in assay [3] (setting [7]) was 3%; in assay [3] (setting [8]), 21%; in assay [3] (at 50.0 µM), 15.6%; in assay [4] (setting [7]) it was -10%; in assay [4] (setting [8]), 16%; in assay [4] (at 50.0 µM), -5.25%. For the same molecule, the growth inhibition is -4% in assay [5] (setting [7]), 21% in assay [5] (setting [8]) and 81.4% (active) in assay [5] (at 50.0 µM).

As for `Cc1ccc(S(=O)(=O)OCC(O)C(O)COS(=O)(=O)c2ccc(C)cc2)cc1` (centres undefined), the growth inhibition was 35.8% and -13.8% and 12.6% in assay [6] (at 50.0 µM); -10.2% and -4.45% and -13.8% in assay [1] (at 50.0 µM); 25.3% and -27.6% and -5.9% in assay [2] (at 50.0 µM); 11.1% and -21.9% and -13.5% in assay [3] (at 50.0 µM); 9.15% and -12.4% and 6.35% in assay [4] (at 50.0 µM); 26.1% and -1.9% and -2.9% in assay [5] (at 50.0 µM).

With `OC(c1ccccc1)C(O)c1ccccc1` (centres undefined), the growth inhibition is 5.85% and 22.8% and 24.1% in assay [6] (at 50.0 µM); -4.45% and -6.3% and 14.8% in assay [1] (at 50.0 µM); 4.4% and 1.85% and 11.1% in assay [2] (at 50.0 µM); -9.15% and -19.2% and 9.15% in assay [3] (at 50.0 µM); 9.4% and 11.6% and 15.7% in assay [4] (at 50.0 µM); 20.1% and 11.9% and 2.4% in assay [5] (at 50.0 µM).

`OCC(O)C(O)C(O)C(O)CNCC(O)C(O)C(O)C(O)CO` (centres undefined): the growth inhibition in assay [6] (at 50.0 µM) is 5.3% and 10.1% and 19.6%; in assay [1] (at 50.0 µM), 15% and 17.2% and 10.3%; in assay [2] (at 50.0 µM), 12.8% and 14.3% and -2.5%; in assay [3] (at 50.0 µM), -6.2% and -7.7% and -3.1%; in assay [4] (at 50.0 µM) it was 13% and 14.2% and 3.75%; in assay [5] (at 50.0 µM) it was 17.4% and 21% and 20.8%.

As for `CC1(c2ccccc2)OC(=O)C=CC1=O` (centres undefined), the growth inhibition in assay [1] (setting [7]) was 28%; in assay [1] (setting [8]), 98% (active); in assay [1] (at 50.0 µM), 99.7% (active); in assay [2] (setting [7]), 21%; in assay [2] (setting [8]) it was 97% (active); in assay [2] (at 50.0 µM), 99.5% (active). In addition, the growth inhibition is 8% in assay [3] (setting [7]); 100% (active) in assay [3] (setting [8]); 99% (active) in assay [3] (at 50.0 µM); 32% in assay [4] (setting [7]); 100% (active) in assay [4] (setting [8]); 99.5% (active) in assay [4] (at 50.0 µM). The values for the growth inhibition in assay [5] (setting [7]), in assay [5] (setting [8]) and in assay [5] (at 50.0 µM) were 27%, 99% (active) and 99.5% (active), respectively.

With `Oc1ccc(CC2CCC(O)CC2)cc1` (centres undefined), the growth inhibition was -61% in assay [1] (setting [7]); -33% in assay [1] (setting [8]); 28.6% in assay [1] (at 50.0 µM); -66% in assay [2] (setting [7]); -54% in assay [2] (setting [8]); 22.6% in assay [2] (at 50.0 µM). For the same molecule, the growth inhibition in assay [3] (setting [7]) is -59%; in assay [3] (setting [8]), -43%; in assay [3] (at 50.0 µM) it was 45%; in assay [4] (setting [7]) it was -76%; in assay [4] (setting [8]), -24%; in assay [4] (at 50.0 µM) it was 46.6%. Besides, the growth inhibition in assay [5] (setting [7]) is -121%; in assay [5] (setting [8]), -78%; in assay [5] (at 50.0 µM), 24.2%.

As for `O=C1C(c2ccc([N+](=O)[O-])cc2)=C(Cl)C(=O)c2c(O)cccc21`, the growth inhibition was -3% in assay [1] (setting [7]); -9% in assay [1] (setting [8]); 45.1% in assay [1] (at 50.0 µM); 0% in assay [2] (setting [7]); -19% in assay [2] (setting [8]); 27.8% in assay [2] (at 50.0 µM). Besides, the growth inhibition is 8% in assay [3] (setting [7]); 0% in assay [3] (setting [8]); 1% in assay [3] (at 50.0 µM); 3% in assay [4] (setting [7]); -37% in assay [4] (setting [8]); 69.2% in assay [4] (at 50.0 µM). In addition, the growth inhibition in assay [5] (setting [7]) is -14%; in assay [5] (setting [8]), 0%; in assay [5] (at 50.0 µM) it was 45.4%.

`COC(=O)c1ccc(NN)cc1`: the growth inhibition in assay [1] (setting [7]) is 4%; in assay [1] (setting [8]) it was 19%; in assay [1] (at 50.0 µM), 61%; in assay [2] (setting [7]), 3%; in assay [2] (setting [8]) it was 17%; in assay [2] (at 50.0 µM) it was 36.1%. Moreover, the growth inhibition in assay [3] (setting [7]) is 3%; in assay [3] (setting [8]) it was 42%; in assay [3] (at 50.0 µM) it was 46.1%; in assay [4] (setting [7]), 3%; in assay [4] (setting [8]), 85% (active); in assay [4] (at 50.0 µM) it was 86% (active). The growth inhibition in assay [5] (setting [7]) is 4%; in assay [5] (setting [8]), 42%; in assay [5] (at 50.0 µM) it was 40.9%.

As for `CCCCCCCCCCCCC1N=C(N)N2CCCC2=C1C(=O)OC` (centres undefined), the growth inhibition in assay [6] (setting [7]) is 82% (active); in assay [6] (setting [8]), 99% (active); in assay [6] (at 50.0 µM), 89.2% (active); in assay [2] (setting [7]), 69%; in assay [2] (setting [8]), 99% (active); in assay [2] (at 50.0 µM), 87.4% (active). Moreover, the growth inhibition in assay [3] (setting [7]) is 100% (active); in assay [3] (setting [8]), 99% (active); in assay [3] (at 50.0 µM), 90.5% (active); in assay [4] (setting [7]) it was 99% (active); in assay [4] (setting [8]), 99% (active); in assay [4] (at 50.0 µM), 90.4% (active). For the same molecule, the growth inhibition in assay [5] (setting [7]) is 99% (active); in assay [5] (setting [8]), 99% (active); in assay [5] (at 50.0 µM), 84.7% (active).

Consider `CC(C(=O)NN)C(O)C(C)(C)O` (centres undefined), for which the growth inhibition in assay [6] (setting [7]) is 3%; in assay [6] (setting [8]), -5%; in assay [6] (at 50.0 µM), 58.7%; in assay [2] (setting [7]) it was 1%; in assay [2] (setting [8]), 3%; in assay [2] (at 50.0 µM) it was -7.4%. The growth inhibition in assay [3] (setting [7]) was 1%; in assay [3] (setting [8]), -9%; in assay [3] (at 50.0 µM) it was -47.5%; in assay [4] (setting [7]), -2%; in assay [4] (setting [8]) it was 1%; in assay [4] (at 50.0 µM), -5.85%. Besides, the growth inhibition is 7% in assay [5] (setting [7]), 4% in assay [5] (setting [8]) and 6.05% in assay [5] (at 50.0 µM).

Regarding `CCSc1nc2ccc(N3C(=O)C=CC3=O)cc2s1`, the growth inhibition in assay [6] (setting [7]) is 88% (active); in assay [6] (setting [8]) it was 100% (active); in assay [6] (at 50.0 µM), 99.7% (active); in assay [2] (setting [7]), 96% (active); in assay [2] (setting [8]), 100% (active); in assay [2] (at 50.0 µM) it was 99.5% (active). Moreover, the growth inhibition in assay [3] (setting [7]) was 34%; in assay [3] (setting [8]), 99% (active); in assay [3] (at 50.0 µM), 99.3% (active); in assay [4] (setting [7]), 93% (active); in assay [4] (setting [8]), 99% (active); in assay [4] (at 50.0 µM), 99.6% (active). Also, the results for the growth inhibition in assay [5] (setting [7]), in assay [5] (setting [8]) and in assay [5] (at 50.0 µM) were 98% (active), 99% (active) and 99.3% (active), respectively.

Turning to `O=C(Nn1cc(F)c(=O)[nH]c1=O)C12CC3CC(CC(C3)C1)C2`, the growth inhibition was 20% in assay [1] (setting [7]); 96% (active) in assay [1] (setting [8]); 51.4% in assay [1] (at 50.0 µM); 42% in assay [2] (setting [7]); 96% (active) in assay [2] (setting [8]); 91.4% (active) in assay [2] (at 50.0 µM). In addition, the growth inhibition in assay [3] (setting [7]) was 20%; in assay [3] (setting [8]) it was 52%; in assay [3] (at 50.0 µM), 86.1% (active); in assay [4] (setting [7]), 41%; in assay [4] (setting [8]), 90% (active); in assay [4] (at 50.0 µM) it was 87.5% (active). The growth inhibition was 41% in assay [5] (setting [7]), 97% (active) in assay [5] (setting [8]) and 57.9% in assay [5] (at 50.0 µM).

On to `COC1OC2COC(c3ccccc3)OC2C(O)C1O` (centres undefined), for which the growth inhibition in assay [6] (at 50.0 µM) is -23.9% and 17.1% and 20.4%; in assay [1] (at 50.0 µM), -11.6% and -15.6% and -3.65%; in assay [2] (at 50.0 µM) it was -3.35% and 7.95% and 0.55%; in assay [3] (at 50.0 µM), -29.2% and -46% and -45.3%; in assay [4] (at 50.0 µM), -9.35% and -19.9% and -17.4%; in assay [5] (at 50.0 µM) it was -3.15% and -3.95% and 9.8%.

Consider `Cn1c(-c2ccccc2)c(CCNC(=O)C2CCC2)c2ccccc21`, for which the growth inhibition was 18% in assay [6] (setting [7]); 18% in assay [6] (setting [8]); 81.2% (active) in assay [6] (at 50.0 µM); 12% in assay [2] (setting [7]); 12% in assay [2] (setting [8]); 79.2% (active) in assay [2] (at 50.0 µM). Also, the growth inhibition is 7% in assay [3] (setting [7]); 7% in assay [3] (setting [8]); 77.3% (active) in assay [3] (at 50.0 µM); 11% in assay [4] (setting [7]); 11% in assay [4] (setting [8]); 79.2% (active) in assay [4] (at 50.0 µM). Also, the growth inhibition was 18% in assay [5] (setting [7]), 18% in assay [5] (setting [8]) and 75.2% (active) in assay [5] (at 50.0 µM).
